# aSyn yeast inh – alpha-synuclein toxicity inhibition in yeast; Yeast expressing alpha-synuclein, growth rescue, BacTiter-Glo, 24 h; Potency, µM (highest dose often 46.1 µM), without a hit: at the highest dose growth rescue (activation), usual class: activators; 0.14% of 370,000 active; note: potency is the fitted concentration of half-maximal effect; % of control where 0% means no effect; nearly all actives have a fitted effect of over 65% in size
#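 Readout is rescue of growth in alpha-synuclein-expressing yeast, so inhibitors of toxicity appear as activators. Growth after 24 hr at 30 deg C in galactose medium is quantified by luminescence.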
# Abeta rescue – compounds reversing amyloid beta toxicity in yeast; yeast expressing A-beta42, growth rescue, OD600, 48 h; response scale: 0% DMSO, 100% iron-clioquinol control; Potency, µM (top dose mostly 46.1 µM), actives largely listed as activators; 0.063% of 410,000 active; AID 1347071; note: potency is the fitted concentration of half-maximal effect; nearly all actives have a fitted effect of over 55% in size
#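 Yeast A-beta toxicity model in growth medium with pinned compounds, 48 h at 30 C; growth read as absorbance at 600 nm. Normalized to FeCl3/clioquinol equimolar mix (positive) and DMSO (negative).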
# CCT chaperon mod – cytosolic chaperonin activity modulation; purified chaperonin ATPase assay, HTRF ADP detection, 30 min; activity change, % (concentration not given with the values), hits read low; 0.3% of 360,000 active; AID 651819; in the data active = activity change below about -30%; note: % is set by controls: 0 for no effect and ±100 for the full control effect
#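 TRiC (40 or 20 nM final, by batch activity) in 30 mM Tris pH 7.4, 100 mM KCl, 5 mM MgCl2, 1 mM DTT was treated with compound at 76 uM single dose, then 10 uM ATP, 30 min at 37 °C. ADP was read by HTRF Transcreener.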
# TDP-43 yeast inh – rescues yeast growth from TDP-43 toxicity | 1.8% of 410,000 active | TDP-43 expressing yeast growth rescue, BacTiter-Glo, 24 h | Potency, µM (top dose mostly 46.1 µM), inactives show top-dose growth rescue (activation), usual class: activators; note: potency is the fitted concentration of half-maximal effect; % of control where 0% means no effect; nearly all actives have a fitted effect of over 50% in size
#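 Yeast expressing TDP-43 (pregrown in raffinose, seeded at OD600=0.02 in galactose medium) exposed to compounds 24 hr at 30 deg C. Growth read by BacTiter-Glo luminescence; rescue of toxicity appears as increased signal.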
# FUS suppressor – FUS proteinopathy suppression in yeast. Potency, µM (top dose mostly 76.6 µM), usual class: activators. 0.24% of 390,000 active. S. cerevisiae FUS-expressing, growth rescue, OD600, 24 h;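 note: potency is the fitted concentration of half-maximal effect; plate controls were DMSO vehicle for no effect and reference control for full effect; nearly all actives have a fitted effect of over 55% in size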
#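 Read-out: OD at 600 nm after 24hr at 30C, reporting rescue of FUS-induced yeast toxicity. Cells at OD 0.005 in galactose (2%) minimal medium; compounds tested in a dilution series; CP55940 titration from 92uM final as control.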
# MmCpn inh – M. maripaludis TRiC chaperonin inhibition; Potency, µM (top dose mostly 76.9 µM), for the others: at the top dose activity, negative = inhibition, most hits filed as inhibitors; purified Mm-Cpn ATPase, ADP Transcreener TR-FRET; 0.031% of 330,000 active; note: potency is the fitted concentration of half-maximal effect; % is set by controls: 0 for no effect and ±100 for the full control effect; nearly all actives have a fitted effect of over 80% in size
#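 Eu-cryptate anti-ADP/ADP-d2 competition gives a ratio inversely related to ADP. Enzyme at 25 nM was pre-exposed to compound for 10 min, then given 10 uM ATP for 30 min, 37°C throughout.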
# An asterisk follows results filed as active; i = inactive; u = inconclusive; x = not tested or not shown; [ ] = dose if it differs, or a comment. In the library only some 2.3% were active in any assay of this set; here they are far more common. Unless noted, calls come from the whole dose curve; as a rule, active = well fitted curve in the direction sought with a large enough effect; inconclusive = small, poorly fitted or top-dose-only effect, or another doubt; inactive = no such curve, though single readings can be large; an effect the other way counts as inactive or inconclusive.
SMILES,aSyn yeast inh,Abeta rescue,CCT chaperon mod,TDP-43 yeast inh,FUS suppressor,MmCpn inh
Cc1cc(N/N=C/c2ccc(F)cc2)nc(-n2nc(C)cc2C)n1,9%,13µM*,1,15%,i,1%
Cc1c(Cl)cccc1-n1ncc(C(=O)NCc2cccs2)c1C1CCN(C(=O)OC(C)(C)C)CC1,x,u,x,32µM*,u,x
CCOc1ccc(C2CC(=O)c3c([nH]c(C(=O)OCCOc4ccccc4)c3C)C2)cc1 (stereo not given),x,i,x,-2%,i,x
Cc1c(Cl)cccc1-n1nnc(-c2nc(-c3ccc4c(c3)OCO4)no2)c1C,x,i,x,u,i,x
Cc1cccc(CCN=c2c([N+](=O)[O-])nn(-c3ccccc3)n2O)c1,1%,i,-3,16µM*,i,1%
O=C(Nc1nc2ccc(S(=O)(=O)N3CCCCC3)cc2s1)c1cccnc1,2%,i,2,0%,u,-1%
O=C(NCCCc1ccccc1)c1nn(-c2ccccc2F)nc1CO,x,i,x,u,i,x
O=C(N/N=C/c1ccc(N2CCOCC2)cc1)c1ccncc1,2%,i,-1,-20%,x,0%
CCCC(=O)N1c2ccccc2C(N(C(C)=O)c2ccccc2)CC1C (stereo not given),2%,i,-3,-10%,u,0%
O=C(NCCS(=O)(=O)N1CCN(c2cccc(Cl)c2)CC1)C(c1ccccc1)c1ccccc1,x,i,x,u,i,x
Cc1ccc(S(=O)(=O)Nc2ccc3nc(C)sc3c2)c(C)c1,5%,i,0,13µM*,i,2%
S=C1N(c2ccccc2)C(c2ccc(Br)cc2)N2CCCN12 (stereo not given),20%,i,-1,13µM*,i,-1%
COc1cccc(CO[C@H]2C=C[C@@H](c3ccccc3)O[C@@H]2CO)c1,x,x,x,x,i,x
O=C1C=C(c2ccc(CO)cc2)C[C@@H](c2ccc3c(c2)OCO3)C1,-1%,i,0,13µM*,i,0%
CCc1nnc(NC(=O)c2ccc(S(=O)(=O)N(CC)Cc3ccccc3)cc2)o1,13µM*,u,0,22µM*,i,2%
CC1Cc2ccccc2N1C(=S)NC1CCCC1 (stereo not given),-6%,13µM*,-7,u,i,1%
CC1CCN(c2oc(-c3ccc(COc4ccccc4)o3)nc2C#N)CC1,x,i,x,8%,i,x
COc1ccc2cc3cc(C(=O)Nc4ccc(F)cc4)sc3nc2c1,x,x,x,x,i,x
COc1ccc(OCC(=O)Nc2nc3c(s2)CCCC3)cc1,11%,i,0,u,i,4%
COc1ccc2c(c1)CC=C1C2CCC2(C)C(=O)C(=NO)CC12 (stereo not given),6%,i,0,11µM*,i,x
O=C(c1ccccc1Oc1ccccc1)N1CCC(Oc2cccnc2)CC1,x,x,x,x,i,x
O=C(Nc1nnc(C2CCCCC2)s1)C1CCN(C(=O)c2ccco2)CC1,8%,x,x,x,x,x
Cc1ccc(N2CCN(C(=O)c3cccc([N+](=O)[O-])c3)CC2)cc1Cl,7%,u,-1,13µM*,i,0%
CCCCCn1nnnc1C1(C)CSCC(=O)N1Cc1ccco1 (stereo not given),x,x,x,x,i,x
COc1ccc(-c2ccc(C(=O)NCc3ccc(N(C)C)cc3)c3occc23)c(C)c1,-1%,i,-3,18µM*,i,x
SMILES,aSyn yeast inh,Abeta rescue,CCT chaperon mod,TDP-43 yeast inh,FUS suppressor,MmCpn inh
O=C1CCC[C@H]2[C@@H](Cc3ccccc3)[C@@H](O)CC[C@]23CCCN13,x,x,x,x,i,x
COc1cc(OC)c(OC)cc1/C=C/c1nc2ccccc2o1,-17%,x,x,x,x,x
Cc1cc(C)c(S(=O)(=O)c2ccc(Cl)cc2)c(Cl)n1,-71%,i,-3,u,i,3%
COc1ccc(/C=C2/C(=O)OCc3cc(OC)c(OC)cc32)cc1,4%,i,0,20µM*,i,1%
O=C(N1CCOCC1)N1CC[C@H]2[C@H](CCCN2Cc2ccccc2)C1,x,x,x,x,i,x
CCOC(=O)c1ccc(N/C=C/C(=O)c2ccccc2)cc1,2%,i,3,-10%,i,3%
